# In all, about 150,000 compounds went through this assay and about 540 (0.36%) showed an effect of 50% or more. Only a selection was taken, and strong results are over-represented in it overall.
# Tested on: Plasmodium falciparum
# Experiment: Primary screen in NF54 nanoGlo assay, in single point, at 2uM, 72h; a lower Z score goes with more inhibition
# Type: functional, Erythrocyte
# Conditions: timepoint 72 hour
Structure (SMILES),% Inhibition [%],Z score
CC(C)(C)c1ccc(CNC[C@H](O)c2ccc(F)cc2F)cc1,94,-16.43
CC(C)c1nc(N2CCC[C@@]3(CCNC3)C2)c2cc[nH]c2n1,2,-0.48
c1ccc(-c2cncnc2N2CC[C@]3(CCNC3)C2)cc1,-14,2.09
CN(C)CC12CNCC1CN(c1ccnc3cc(Cl)ccc13)C2 (centres undefined),97,-19.2
Fc1ccc(N2CC[C@H](CN3CCC(c4c[nH]c5ccccc45)(c4c[nH]c5ccccc45)CC3)C2)cc1,95,-18.87
Cc1ccc(CNc2ncnc(N)c2Cl)c(N2CCCC2)n1,50,-8.64
CCc1nnc(NCc2ccc(C)nc2N2CCCC2)nc1CC,-19,2.94
Cc1ccc([C@@H](O)CNCc2cc(O)cc(Cl)c2)cc1,7,-1.59
O[C@@H](CNCc1ccc2c(c1)CCO2)c1ccc(F)c(F)c1,72,-12.64
Fc1ccc(C2=CCN(C[C@@H]3CCCN4CCCC[C@H]34)CC2)cc1,0,-0.03
CN1CCN(c2ccc(C(F)(F)F)cc2NCc2cnc[nH]2)CC1,52,-7.95
Clc1ccc(CNCCN2CCC3(C2)OCCO3)c2ncccc12,-1,0.17
